Results: PubChem BioAssay (EPA / NIEHS)
Records with an inconclusive call do not appear. The source made the active and inactive calls. How the source made its calls: active means hit-call score of the fitted dose curve at least 0.9, where 1 is the maximum; inconclusive means response in the unintended direction; inactive means score below 0.9.

Biological target: Glucocorticoid receptor (Homo sapiens) (UniProt P04150)
Assay: ATG_GR_TRANS: Attagene TRANS-FACTORIAL HepG2 Assay for human Glucocorticoid Receptor (GR) (AID 2282978);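 further: activators score as hits since higher reporter transcript over DMSO is fitted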
Details: HepG2 Attagene TRANS GR reporter, mRNA transcription
Protocol: ATG_TRANS is a cell-based, multiplexed-readout assay that uses HepG2, a human liver cell line, with measurements taken at 24 hours after chemical dosing in a 24-well plate.ATG_GR_TRANS is one of 30 assay component(s) measured or calculated from the ATG_TRANS assay. It is designed to make measurements of mRNA induction, a form of inducible reporter, as detected with fluorescence intensity signals by Reverse transcription polymerase chain reaction (RT-PCR) and Capillary electrophoresis technology.Data from the assay component ATG_GR_TRANS was analyzed into 1 assay endpoint. This assay endpoint, ATG_GR_TRANS, was analyzed in the positive analysis fitting direction relative to DMSO as the negative control and baseline of activity. Using a type of inducible reporter, measures of mRNA for gain-of-signal activity can be used to understand the reporter gene at the transcription factor-level as they relate to the gene NR3C1. Furthermore, this assay endpoint can be referred to as a primary readout, because this assay has produced multiple assay endpoints where this one serves a reporter gene function. To generalize the intended target to other relatable targets, this assay endpoint is annotated to the nuclear receptor intended target family, where the subfamily is steroidal.
Human liver HepG2 cells are transiently transfected with multiple reporter transcription units (MRTUs) in 6-well plates using FuGene 6 reagent (Roche; 3 ml FuGene/1 mg DNA). The MRTU constructs are regulated by a cis-regulating element (promoter). […] A major difference between the CIS and TRANS system is that in CIS activities of endogenous TFs are measured, whereas the TRANS assay evaluates changes in activities of exogenous, chimeric NR-Gal4 proteins. […] At the end of 24 hour incubation, total RNA was isolated using TriZol reagent (Invitrogen). The isolated RNA is then reverse-transcribed using oligo(dT) primer and Mo-MLV reverse transcriptase (Invitrogen) with DNAse I (Ambion) treatment for 30 min. The one-tenth of the produced cDNA was amplified by PCR using Taq DNA polymerase (Invitrogen) and two reporter sequence-specific primers. The PCR products were fluorescently labeled by primer extension with 6-arboxyfluorescein (6-FAM) 5'-labeled reporter sequence-specific primer (2 min at 95 C, 20 s at 68 C and 10 min at 72 C) and these products were digested with 5U of HpaI (New England Biolabs) for 2h at 37 C. The fragments were purified using Qiaquick PCR columns (Qiagen), analyzed on an ABI 3130xL genetic analyzer (Applied Biosystems) with peak positions identified by using a set of X-rhodamine (ROX)-labeled MapMarker1000 molecular weight standards (BioVentures). The raw capillary electrophoresis data was processed using Attagraph software (Attagene).

Sequence of Glucocorticoid receptor (Homo sapiens) (P04150 whole entry, looked up): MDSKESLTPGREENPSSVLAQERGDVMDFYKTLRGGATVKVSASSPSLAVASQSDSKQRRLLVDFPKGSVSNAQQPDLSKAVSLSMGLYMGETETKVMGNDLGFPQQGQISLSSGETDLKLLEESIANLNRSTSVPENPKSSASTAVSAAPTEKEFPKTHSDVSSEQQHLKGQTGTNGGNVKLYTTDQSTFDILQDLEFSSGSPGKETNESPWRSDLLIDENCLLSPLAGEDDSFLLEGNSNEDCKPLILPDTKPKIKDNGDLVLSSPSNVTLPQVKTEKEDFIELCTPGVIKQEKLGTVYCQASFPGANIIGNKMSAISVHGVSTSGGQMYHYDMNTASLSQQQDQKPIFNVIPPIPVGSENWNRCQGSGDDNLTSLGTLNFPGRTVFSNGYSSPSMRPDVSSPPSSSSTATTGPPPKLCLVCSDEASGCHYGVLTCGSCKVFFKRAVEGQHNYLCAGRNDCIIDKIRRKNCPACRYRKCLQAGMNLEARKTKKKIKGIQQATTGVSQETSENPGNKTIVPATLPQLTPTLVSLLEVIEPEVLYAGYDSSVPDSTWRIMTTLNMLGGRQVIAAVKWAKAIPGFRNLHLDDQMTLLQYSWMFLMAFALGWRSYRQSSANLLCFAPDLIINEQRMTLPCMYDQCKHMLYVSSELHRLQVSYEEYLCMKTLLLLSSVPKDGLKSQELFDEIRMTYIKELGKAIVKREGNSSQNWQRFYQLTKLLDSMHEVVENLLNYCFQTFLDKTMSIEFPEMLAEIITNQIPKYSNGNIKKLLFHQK

outcome, inactive:
c1ccc2[nH]ccc2c1
CC(C)(C)NC(N)=O
Nc1cc(N)cc(C(=O)O)c1
S=C(S)NCCNC(=S)S
O=C(Nc1ccccc1)c1cc([N+](=O)[O-])ccc1Cl
O=CCCc1ccccc1
CC1(C)CCC(C)(C)c2cc(C(=O)Nc3ccc(C(=O)O)cc3)ccc21
COc1ccnc(CS(=O)c2nc3cc(OC(F)F)ccc3[nH]2)c1OC (stereo not given)
CCC(C)CCCC(C)(C)O (stereo not given)
CCC(C)(O)CCC=C(C)C (stereo not given)
O=C(O)c1cn(-c2ccc(F)cc2)c2cc(N3CCNCC3)c(F)cc2c1=O
CCC(=O)/C=C/C1C(C)=CCCC1(C)C (stereo not given)
C=CC(=O)OCC(O)COc1ccccc1 (stereo not given)
Cc1cccc(C)c1C
CC1(C)[C@H]2CC[C@]1(C)[C@H](O)C2
C=CC[N+](C)(C)CC=C
CCc1ccc(C=O)cc1
CCCCNC(=O)NS(=O)(=O)c1ccc(C)cc1
CSc1nnc(C(C)(C)C)c(=O)[nH]1
CC1CCC(C(C)(C)O)CC1 (stereo not given)
CC(=O)OCC=Cc1ccccc1
O=S(=O)(O)c1cccc2c(S(=O)(=O)O)cccc12
O=C(O)CCCCC1CCSS1 (stereo not given)
CC1CCC(C(C)CS)CC1S (stereo not given)
CN1Cc2c(N)cccc2C(c2ccccc2)C1 (stereo not given)
CC(=O)OCCC(C)CC(C)(C)C (stereo not given)
COc1cc2ncnc(Nc3cccc(Cl)c3)c2cc1OC
O=C(O)c1cccc(C(F)(F)F)c1
CCc1c(C)cc(N)c(CC)c1N
O=C(Oc1ccccc1)c1ccc(O)cc1
O=C(O)c1cn(C2CC2)c2cc(N3CCNCC3)c(F)cc2c1=O
C#C[C@]1(O)CC[C@H]2[C@@H]3CCC4=Cc5oncc5C[C@]4(C)[C@H]3CC[C@@]21C
CCCC(=O)c1cc(O)c(O)cc1O
COC(=O)c1ccc(C)cc1
NC(=O)Nc1ccc(Cl)cc1
CC(=O)OCCOC(C)=O
CC(O)C(C)O (stereo not given)
CCCCc1ccc(N)cc1

AC50, active:
Cc1ccc(C(=O)c2cc(O)c(O)c([N+](=O)[O-])c2)cc1 144 µM
CC(=O)O[C@]1(C(C)=O)CC[C@H]2[C@@H]3C[C@H](C)C4=CC(=O)CC[C@]4(C)[C@H]3CC[C@@]21C 0.354 µM
